Bioassay records as filed in PubChem.
USP17 block: human USP17-like deubiquitinase inhibition | A8MUK1 | purified USP17, Ub-rhodamine cleavage fluorescence, 3 h | 6.5% of 47,000 active | inhibition, % at 50 µM
USP30 block: inhibitors of human USP30 deubiquitinase. Q70CQ3. purified USP30, Ub-rhodamine cleavage fluorescence. inhibition, % at 25 µM. 5.3% of 47,000 active
USP28 block: human USP28 deubiquitinase inhibition; purified USP28, Ub-rhodamine cleavage fluorescence, 30 min; inhibition, % at 25 µM; 3% of 47,000 active; AID 1645857
The depositor's hits bear a star. A selection: hits, their analogues and other compounds. The true share with any hit is near 11%. No stated cut-off is given here; in the data, active means inhibition above about 30%; inactive means the rest.

For COc1cc2cc(C(=O)NCC(=O)Nc3nc4ccccc4s3)n(C)c2cc1OC the results were USP17 block 33*, USP30 block 19 and USP28 block 5.
Screening CN1C(=O)COc2cc(-c3noc(C(=O)NCc4ccccn4)n3)ccc21 returned USP17 block -2, USP30 block -14 and USP28 block -4.
For O=C(Nc1cccc(C(F)(F)F)c1)c1ccc(-c2nc(-c3ccc(Cl)cc3Cl)cs2)cc1 the results were USP17 block 32*, USP30 block 14 and USP28 block 0.
For CC(C)c1nccn1-c1cccc(C2CCN(C(=O)c3ccn[nH]3)CC2)n1 the results were USP17 block 6, USP30 block 18 and USP28 block 9.
For COc1ccc(C)cc1NC(=O)CSc1nc(C)nc2c1oc1ccccc12 the results were USP17 block 52*, USP30 block 28 and USP28 block 9.
For COc1cccc2c1OC(C)(C)[C@H]1CC3(CCN(C(=O)c4cccc5c4OCCO5)CC3)CO[C@H]21 the results were USP17 block -7, USP30 block -6 and USP28 block -17.
`COc1ccc(C)cc1NC(=O)CN1CCCCCC1` gave USP17 block 0, USP30 block -63 and USP28 block -2.
CC(C)CC(=O)N1CCCC(c2nc(N3CCOCC3)ncc2-c2cccnc2)C1 (configuration not stated) was read as USP17 block -1, USP30 block 10 and USP28 block -5.
Screening Cc1sc(-c2ccccc2F)nc1C(=O)N1CCC(C(N)=O)CC1 returned USP17 block -22, USP30 block -17 and USP28 block -14.
O=C(CSc1ccccc1)Nc1cccc2nsnc12 was read as USP17 block 32*, USP30 block 24 and USP28 block 28.
`Cc1cccc(NC(=O)CSc2nnc(NC(=O)c3ccc4ccccc4c3)s2)c1` gave USP17 block 12, USP30 block 15 and USP28 block 10.
`Cc1ccccc1NC(=O)Cn1cc(S(=O)(=O)Cc2ccccc2)c2ccccc21` gave USP30 block -68 and USP28 block 0.
O=C(Nc1ccc2c(c1)CCC2)C1CC(O)CN1C(=O)Nc1ccccc1 (configuration not stated) was read as USP17 block -4, USP30 block 3 and USP28 block 1.
O=C(C(c1ccccc1)c1ccccc1)N1CCC(c2nc3c(nnn3Cc3c(F)cccc3Cl)c(=O)[nH]2)CC1 was read as USP17 block 51*, USP30 block 44* and USP28 block 38*.
c1cnc2c(c1)cc([C@@H]1CCCO1)n2CCN1CCOCC1 was read as USP17 block -17, USP30 block -46 and USP28 block -14.
Screening Cc1ccc(-c2cc(C(F)F)n3ncc(C(=O)Nc4ccc(Cl)cc4)c3n2)cc1 returned USP17 block -1, USP30 block -8 and USP28 block -4.
Screening O=C(Nc1ccc2sccc2c1)c1ccc(F)cc1 returned USP17 block 49*, USP30 block 58* and USP28 block 10.
For O=C1c2ccccc2C2(CCCC2)C(=O)N1Cc1ccccc1 the results were USP17 block 33*, USP30 block 6 and USP28 block 14.
For Cc1ccc(-c2cn(CC(=O)NCc3cccc(F)c3)c(=O)o2)cc1 the results were USP17 block 77*, USP30 block 56* and USP28 block 28.
For O=C(CN(Cc1ccccc1)S(=O)(=O)c1ccc2c(c1)OCCO2)N1CCCCC1 the results were USP17 block 4, USP30 block 17 and USP28 block 11.
`COc1ccc(-c2cccc(C3CN(Cc4cnn(C)c4)CCO3)n2)cc1` (configuration not stated) gave USP17 block 9, USP30 block 11 and USP28 block 3.
CCN1C(=O)COc2cc(-c3noc(C(=O)N4CCN(C)CC4)n3)ccc21 was read as USP17 block -1, USP30 block -1 and USP28 block -1.
COc1ccc(NC(=O)CC2C(=O)N(c3ccc(F)cc3)C(=O)N2CCC2=CCCCC2)cc1 (configuration not stated) was read as USP17 block 5, USP30 block 10 and USP28 block 6.
For Nc1ccc([C@@H]2CN(Cc3ccccc3)C[C@]23CCCC(=O)N3)cc1 the results were USP17 block -39, USP30 block 4 and USP28 block 0.
COc1ccccc1C(=O)N1CCc2[nH]c3ccc(F)cc3c2C1 was read as USP17 block -165, USP30 block inactive and USP28 block -188.
Cc1ccc(C2CC(C(F)(F)F)n3nc(C(=O)NCCCN4CCOCC4)cc3N2)cc1 (configuration not stated) was read as USP17 block -17, USP30 block 6 and USP28 block -2.
For COc1ccc(OCC(=O)N2CCC(c3nc4ccccc4cc3C(N)=O)CC2)cc1 the results were USP17 block -11, USP30 block -18 and USP28 block -4.
